Reference: PubChem BioAssay
Active and inactive are the calls of the source.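 Rule for the calls: active = inhibition above 20% together with a positive visual image hit; inconclusive = visual image hit but inhibition not above 20%; inactive = no visual image hit.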

Assay: inhibitors of TNFa-induced NFkB p65 translocation, primary screen, imaging, HUVEC, MLSMR starter and 10KST1 sets (AID 438);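 note: compound added about 3h40 before a 20 min TNFalpha stimulation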;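 for inhibition: signal is the nuclear over cytoplasmic p65 intensity ratio per well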
Conditions: HUVEC TNFa-induced p65 nuclear translocation; cell count: measured here: nuclei count (cytotoxicity indicator), at 2.08 µM; inhibition: at 2 µM, stronger effect = higher value, 0% TNFa-plus-vehicle, 100% no-TNFa wells

Row | Structure (SMILES) | cell count | inhibition
1 | CCCc1cc(C(=O)Nc2ccc(C(C)=O)cc2)no1 | 566 | -4.4% (inactive)
2 | Cc1cc(C(=O)NCc2cccnc2)n(-c2ccccc2)n1 | 613 | -0.9% (inactive)
3 | Cc1ccc(C)c(NC(=O)CC(NCCCN2CCOCC2)C(=O)O)c1 (stereo not given) | 494 | -13.6% (inactive)
4 | COc1c(Br)cc2c(C)c(C(=O)O)oc2c1Br | 472 | 3.5% (inactive)
5 | CCOCCCNC(=O)C(c1ccc(C)cc1)N(Cc1ccc2c(c1)OCO2)C(=O)c1cnccn1 (stereo not given) | 275 | 13.1% (inactive)
6 | CC1CCCN(S(=O)(=O)c2coc(C(N)=O)c2)C1 (stereo not given) | 697 | -0.6% (inactive)
7 | Clc1ccc(C2=Nn3c(nnc3-c3n[nH]c4c3CCC4)SC2)cc1Cl | 434 | 3% (inactive)
8 | Clc1cccc(-c2nnc(-c3ccccc3)o2)c1 | 610 | -15.9% (inactive)
9 | CCOc1ccc(NC(=O)CN(C)CC(=O)NC2CCCc3ccccc32)cc1OCC (stereo not given) | 451 | 14.9% (inactive)
10 | Cc1nnc(SCC(=O)NCc2ccccc2)s1 | 513 | -11.9% (inactive)
11 | CCOC(=O)CSc1nc2sc(C)c(C)c2c(=O)n1C | 259 | 12.5% (inactive)
12 | COc1ccc(N2C(N)=C(C#N)C(c3cccnc3)C3=C2CC(C)(C)CC3=O)cc1 (stereo not given) | 446 | -7.5% (inactive)
13 | Cc1ccc(OCC(O)CN2C(=O)NC(C)(C)C2=O)cc1C (stereo not given) | 673 | -2.9% (inactive)
14 | Cc1ccccc1-n1c(Cn2c(=O)sc3ccccc32)nnc1SCC(=O)N1CCCC1 | 652 | 8.7% (inactive)
15 | COc1ccc(-c2noc(-c3ccccc3C(=O)NCc3ccco3)n2)cc1 | 331 | 9.3% (inactive)
16 | O=C(NCCCn1ccnc1)c1cnn2c1NC(c1ccccc1)CC2C(F)(F)F (stereo not given) | 616 | -4.9% (inactive)
17 | CC1(C)Oc2ccc3ccc(=O)oc3c2C(N2CCCCC2)C1O (stereo not given) | 329 | -4.5% (inactive)
18 | O=C(c1cnn2c1NC(c1ccco1)CC2C(F)(F)F)N1CCN(c2cccc(Cl)c2)CC1 (stereo not given) | 313 | -3.8% (inactive)
19 | Cc1ccc(-c2nn(-c3ccccc3)cc2CN(Cc2ccccc2)C(=O)CCC(=O)O)o1 | 329 | 7.1% (inactive)
20 | COC(=O)C1(C)NC(c2cccs2)C2C(=O)N(c3ccccc3F)C(=O)C21 (stereo not given) | 334 | 2.8% (inactive)

Row | Structure (SMILES) | cell count | inhibition
21 | O=c1ccc(S(=O)(=O)N2CCC(Cc3ccccc3)CC2)c[nH]1 | 451 | 0% (inactive)
22 | O=C(CN(CCc1ccccc1)C(=O)CNS(=O)(=O)c1ccccc1)NCC1CCCO1 (stereo not given) | 322 | 11.7% (inactive)
23 | CCn1c(SCC(=O)NC)nnc1C(C)C | 718 | -11.9% (inactive)
24 | O=C(Cn1ncc2c(=O)oc3ccccc3c21)NCC1CCCO1 (stereo not given) | 725 | 6.6% (inactive)
25 | Cc1ccc(-c2csc3ncn(-n4c(C)ccc4C)c(=O)c23)o1 | 575 | 6.1% (inactive)
26 | CCCOc1ccc(N2C(=O)CC(SCCN)C2=O)cc1 (stereo not given) | 428 | -8.7% (inactive)
27 | N#CC1=C(N)C(C#N)(C#N)[C@H](c2ccsc2)[C@H]2COCC=C12 | 337 | 5.5% (inactive)
28 | O=C(CCS(=O)(=O)c1cccc2nonc12)Nc1cccc2c1CCCC2 | 500 | -1.9% (inactive)
29 | C=COCCNC(=O)Nc1ccc(Cl)c(Cl)c1 | 387 | -7% (inactive)
30 | COc1ccc(CN2C(=O)[C@@H]3C(c4ccc(F)cc4)=NO[C@@H]3C2=O)cc1 | 338 | -10.5% (inactive)
31 | Cc1nc(NC(=O)C23CCC(C)(C(=O)O2)C3(C)C)sc1C (stereo not given) | 595 | -13.1% (inactive)
32 | COc1ccc(-c2cc3n(n2)CCc2nc4ccccc4n2-3)cc1 | 415 | -32.3% (inactive)
33 | Clc1ccc(C2Nc3ccccc3-n3cccc32)cc1 (stereo not given) | 637 | -1.6% (inactive)
34 | CCOC(=O)c1[nH]c(C)c(C(=O)N2CCN(C(=O)c3ccco3)CC2)c1C | 780 | -13.4% (inactive)
35 | CCCCSCCCNC(=O)CS(=O)Cc1nc(-c2cccc(C)c2)oc1C (stereo not given) | 527 | -9.6% (inactive)
36 | O=C(COC(=O)CSc1nnc(-c2ccc(Cl)cc2)o1)NCc1ccc2c(c1)OCO2 | 517 | -2.4% (inactive)
37 | Cc1ccc(C)c(S(=O)(=O)C(C#N)c2nc3ccccc3nc2N2CC(C)OC(C)C2)c1 (stereo not given) | 358 | -4.1% (inactive)
38 | COC(=O)c1sc2ccccc2c1NC(=O)c1cccs1 | 729 | 16.4% (inactive)
39 | CS(=O)(=O)N1CCN(c2ccccc2NC(=O)c2cccs2)CC1 | 629 | 0.5% (inactive)
40 | CNC(=O)c1ccc(N(Cc2ccccc2C)S(C)(=O)=O)cc1 | 710 | -2.6% (inactive)
